Experimental findings from PubChem BioAssay (NCI) are described below.

Compounds without any hit were thinned out: in the full panel of roughly 83,000, 20% have a hit.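 Note: values are percent growth. 100 is the growth of untreated cells, values between 100 and 0 indicate rising inhibition; between -100 and 0 indicates cell death.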 Calls of active or inactive are those of the source. How the source made its calls: active means growth percent below 10; inactive means the rest.

The experiment concerns CCRF-CEM leukemia. Kind of experiment: NCI-60 one-dose screen, 48 h (100 = growth as untreated, 0 = no growth, -100 = all killed). As to conditions: 10 µM.
As to `C=C(C(=O)c1ccccc1)C(NC(C)(C)C)c1ccccc1` (stereo not given), the growth was 5.75% (active).
Turning to `N=c1c2c(-c3ccccc3)c(-c3ccccc3)n(Cc3ccccc3)c2ncn1CCCO`, the growth is 28.9% (inactive).
In the case of `COc1cc(/C=C2\Oc3cc(OCC(=O)c4ccccc4)ccc3C2=O)cc(OC)c1OC`, the growth is 73.2% (inactive).
The result for `O=C(Nc1nc2ccc(F)cc2s1)c1cc(-c2ccc(F)cc2)n2nc(-c3ccccc3)cc2n1` reads 74.5% (inactive).
For `CCN1CCC2(CC1)OC(c1ccccc1)C(c1ccccc1)O2` (stereo not given) the value was 91.7% (inactive).
In the case of `O=C(O)c1ccc(Cl)cc1Nc1ccc(F)cc1`, the growth was 31.4% (inactive).
For `CCCCCC(=O)c1ccc(OCCCN2CCN(C(=O)OCC)CC2)cc1` the value was 21.1% (inactive).
As for `COc1ccc(-c2nnc(-c3c(-c4ccccc4)nc4ncccn34)o2)cc1OC`, the growth is 96.7% (inactive).
Regarding `COc1ccc2nc3cc(Cl)ccc3c(NCCNCC(C)O)c2c1` (stereo not given), the growth is 19.3% (inactive).
For `CC(C)(C)NC/C(=C\c1ccccc1)C(=O)c1ccccc1` the value was 10.7% (inactive); for `COc1ccc(-c2ccc3cc(C(=O)Nc4ccc(O)c(C(=O)/C=C/c5cc(OC)c(OC)c(OC)c5)c4)ccc3c2)cc1`, 53.8% (inactive).
Consider `CCCCN(CCCC)c1cc(C(=O)CCCCCN)c2ccccc2n1`, for which the growth is -70.4% (active).
The result for `COc1ccc(NC(=O)Cc2nc3nc4sc(C)c(C)c4c(=O)n3[nH]2)cc1` reads 90.4% (inactive); that for `COc1cc(-c2nc(-c3nnc(-c4ccc(F)c(Cl)c4)o3)c3ccccn23)cc(OC)c1OC`, 68.6% (inactive).
For `NC(=O)SCC(=O)Nc1ccc(S(N)(=O)=O)cc1`, the growth was 106% (inactive).
